# Records with an inconclusive call do not appear. Activity calls are given as the source filed them. Unless noted, the call rests on the fitted dose curve.
# Target: Ubiquitin carboxyl-terminal hydrolase 2 (Homo sapiens) (UniProt O75604)
# Test: qHTS Validation Assay for Inhibitors of Ubiquitin-specific Protease USP2a Using CHOP2 as the Reporter (AID 463106; active means well fitted curve in the direction sought with a large enough effect; an effect the other way counts as inactive or inconclusive;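 further: plate controls were DMSO for no effect and full inhibition by NEM for full effect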)
# Conditions: USP2a cleavage of CHOP2 reporter, enzymatic; series mostly up to 38.3 µM; activity, negative = inhibition: at the top concentration
# In short: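 USP2 core (10 nM final) was preincubated with compound 30 min at RT in pH 8.0 Tris/CaCl2/beta-ME/CHAPS buffer. Ub-CHOP2 and reporter substrate (25 nM final each) were then added, with fluorescence (Ex 485/Em 531) read after 60 min. Data were normalized to NEM full inhibition and fitted to concentration-response curves.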
# Ubiquitin carboxyl-terminal hydrolase 2 (Homo sapiens), sequence (O75604 whole entry, looked up): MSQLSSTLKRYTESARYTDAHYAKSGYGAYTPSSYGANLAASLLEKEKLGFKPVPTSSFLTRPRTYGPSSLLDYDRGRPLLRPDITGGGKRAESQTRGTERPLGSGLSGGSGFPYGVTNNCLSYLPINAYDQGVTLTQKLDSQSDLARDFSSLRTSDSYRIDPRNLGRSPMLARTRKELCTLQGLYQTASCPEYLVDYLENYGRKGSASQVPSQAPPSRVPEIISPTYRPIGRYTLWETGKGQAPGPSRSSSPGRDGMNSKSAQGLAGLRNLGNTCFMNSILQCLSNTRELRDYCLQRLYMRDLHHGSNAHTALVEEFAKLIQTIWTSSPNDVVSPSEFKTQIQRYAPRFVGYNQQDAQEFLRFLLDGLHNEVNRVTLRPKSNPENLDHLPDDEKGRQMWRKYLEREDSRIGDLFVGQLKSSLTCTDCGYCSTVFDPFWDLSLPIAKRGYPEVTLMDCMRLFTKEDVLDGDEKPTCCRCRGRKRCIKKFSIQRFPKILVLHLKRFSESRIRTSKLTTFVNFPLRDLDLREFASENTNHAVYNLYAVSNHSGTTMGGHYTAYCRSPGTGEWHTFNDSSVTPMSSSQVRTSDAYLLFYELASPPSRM
row,SMILES,"activity, negative = inhibition"
1,CCCN(CCc1ccccc1)C1CCc2c(O)cccc2C1 (centres undefined),-1.15% (inactive)
2,CC1C(=O)N(C)C(=O)c2nc[nH]c21 (centres undefined),3.77% (inactive)
3,c1ccc(C(NCc2cccnc2)(c2ccccc2)c2ccccc2)cc1,1.97% (inactive)
4,CN(C)CCCc1cc(C(=O)Nc2ccc(-c3ccncc3)cc2)ccc1O,-1.48% (inactive)
5,O=C(O)Cc1ccc(O)c(O)c1,-1.04% (inactive)
6,CC1CCN=C(N)S1 (centres undefined),-0.734% (inactive)

# Target: DNA polymerase III PolC-type (Bacillus subtilis (strain 168)) (UniProt P13267)
# Sequence (P13267 whole entry, looked up): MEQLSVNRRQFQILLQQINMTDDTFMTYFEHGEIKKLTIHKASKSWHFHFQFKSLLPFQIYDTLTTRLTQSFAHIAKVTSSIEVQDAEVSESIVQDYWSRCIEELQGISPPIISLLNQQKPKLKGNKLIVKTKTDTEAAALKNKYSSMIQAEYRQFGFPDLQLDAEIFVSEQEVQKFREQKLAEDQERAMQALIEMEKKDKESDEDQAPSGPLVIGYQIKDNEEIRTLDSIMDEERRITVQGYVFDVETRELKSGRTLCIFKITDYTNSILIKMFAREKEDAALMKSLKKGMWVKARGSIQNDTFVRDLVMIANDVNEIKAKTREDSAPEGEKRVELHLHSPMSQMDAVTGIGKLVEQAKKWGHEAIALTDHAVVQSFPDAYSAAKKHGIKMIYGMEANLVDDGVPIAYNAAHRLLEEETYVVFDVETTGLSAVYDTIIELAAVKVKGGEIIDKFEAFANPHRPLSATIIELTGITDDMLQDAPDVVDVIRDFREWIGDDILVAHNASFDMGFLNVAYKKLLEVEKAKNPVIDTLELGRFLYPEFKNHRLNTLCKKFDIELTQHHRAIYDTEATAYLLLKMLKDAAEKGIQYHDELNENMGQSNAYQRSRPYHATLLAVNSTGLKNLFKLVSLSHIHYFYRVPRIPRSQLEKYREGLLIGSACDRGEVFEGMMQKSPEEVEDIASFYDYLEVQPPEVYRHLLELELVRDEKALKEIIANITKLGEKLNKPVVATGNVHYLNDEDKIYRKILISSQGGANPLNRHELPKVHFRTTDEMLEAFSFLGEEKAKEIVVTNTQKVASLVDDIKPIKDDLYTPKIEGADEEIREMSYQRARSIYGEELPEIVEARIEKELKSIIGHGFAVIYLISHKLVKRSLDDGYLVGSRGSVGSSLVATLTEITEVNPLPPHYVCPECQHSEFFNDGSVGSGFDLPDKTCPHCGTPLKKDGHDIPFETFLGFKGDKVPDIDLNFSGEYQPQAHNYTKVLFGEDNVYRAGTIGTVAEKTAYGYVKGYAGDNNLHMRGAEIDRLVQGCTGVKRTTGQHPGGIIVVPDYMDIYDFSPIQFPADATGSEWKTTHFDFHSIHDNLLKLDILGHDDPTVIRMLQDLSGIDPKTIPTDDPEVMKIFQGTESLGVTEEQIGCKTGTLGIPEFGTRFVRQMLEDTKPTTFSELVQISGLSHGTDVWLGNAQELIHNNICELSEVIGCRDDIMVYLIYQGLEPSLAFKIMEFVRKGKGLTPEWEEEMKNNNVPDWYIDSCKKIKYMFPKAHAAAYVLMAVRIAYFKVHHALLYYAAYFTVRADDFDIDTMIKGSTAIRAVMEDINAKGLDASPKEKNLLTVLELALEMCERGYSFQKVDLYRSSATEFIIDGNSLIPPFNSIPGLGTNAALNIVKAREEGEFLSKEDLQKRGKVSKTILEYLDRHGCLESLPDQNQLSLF
# Test: qHTS Validation Assay for the Inhibitors of DNA Replication in Gram-Positive Bacteria (AID 485295; active means well fitted curve in the direction sought with a large enough effect; an effect the other way counts as inactive or inconclusive; further: potency means the concentration at half of the fitted maximal effect;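 on activity change, negative = inhibition: reconstituted holoenzyme with PolC plus beta clamp SSB and primase; PicoGreen fluorescence of double-stranded DNA made on primed circular M13 template; 0% = DMSO wells and -100% = EDTA-quenched background wells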)
# Conditions: Gram-positive bacterial DNA replication assay; series mostly up to 57.1 µM; activity change, negative = inhibition: at the top concentration
# In short: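 PicoGreen fluorescence (ex 480–485/em 535–540 nm) reports dsDNA synthesized on ssM13Gori template with dNTPs/NTPs. Enzyme: holoenzyme rebuilt from purified PolC, beta subunit, SSB and primase. Compound preincubated before substrate addition; RT throughout.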
SMILES,"activity change, negative = inhibition",Potency
CCCC(=O)NCCc1c2n(c3ccc(OC)cc13)CCCc1ccccc1-2,-2.07% (inactive),–
C[C@H]1CC2C3CCC4=CC(=O)C=C[C@]4(C)[C@@]3(Cl)[C@@H](O)C[C@]2(C)[C@@]1(O)C(=O)CO (some centres undefined),-1.58% (inactive),–
OC[C@H]1O[C@H](n2cnc3c(N[C@H]4CCC[C@@H]4O)ncnc32)[C@H](O)[C@@H]1O,4.69% (inactive),–
N[C@H](C(=O)O)[C@H](Cc1ccccc1)C(=O)O,-1.54% (inactive),–
O=c1onc2cnc3ccccc3n12,0.465% (inactive),–
C=C1C[C@@]23CC[C@H]4[C@@](C)(CCC[C@@]4(C)C(=O)OC4OC(CO)C(O)C(O)C4O)[C@@H]2CC[C@]1(OC1OC(CO)C(O)C(O)C1OC1OC(CO)C(O)C(O)C1O)C3 (some centres undefined),-1.7% (inactive),–
C[C@]12C=CC(=O)C=C1CC[C@@H]1C2=CC[C@]2(C)[C@@H](C(=O)CN3CCN(c4cc(N5CCCC5)nc(N5CCCC5)n4)CC3)CC[C@@H]12,-2.6% (inactive),–
O=c1[nH]c(=O)c2nc3ccccc3nc2[nH]1,-2.05% (inactive),–
CCc1ccc2c(-c3cccc(Cl)c3)nc(=O)n(CC)c2n1,-1.52% (inactive),–
O=C(O)C1=CC(=C(c2ccc(O)c(C(=O)O)c2)c2ccc(O)c(C(=O)O)c2)C=CC1=O,–,3.36 µM (active)
Brc1c(Br)c(Br)c2[nH]cnc2c1Br,-3.69% (inactive),–
C=CC1(C)CC(=O)C2(O)C(C)(O1)C(OC(C)=O)C(O)C1C(C)(C)CCC(O)C12C (centres undefined),-7.74% (inactive),–
c1ccc(C(NCc2cccnc2)(c2ccccc2)c2ccccc2)cc1,-4.41% (inactive),–
CN(C)CCCc1cc(C(=O)Nc2ccc(-c3ccncc3)cc2)ccc1O,-3.04% (inactive),–

# Target: Tumor susceptibility gene 101 protein (Homo sapiens) (UniProt Q99816)
# Sequence (Q99816 whole entry, looked up): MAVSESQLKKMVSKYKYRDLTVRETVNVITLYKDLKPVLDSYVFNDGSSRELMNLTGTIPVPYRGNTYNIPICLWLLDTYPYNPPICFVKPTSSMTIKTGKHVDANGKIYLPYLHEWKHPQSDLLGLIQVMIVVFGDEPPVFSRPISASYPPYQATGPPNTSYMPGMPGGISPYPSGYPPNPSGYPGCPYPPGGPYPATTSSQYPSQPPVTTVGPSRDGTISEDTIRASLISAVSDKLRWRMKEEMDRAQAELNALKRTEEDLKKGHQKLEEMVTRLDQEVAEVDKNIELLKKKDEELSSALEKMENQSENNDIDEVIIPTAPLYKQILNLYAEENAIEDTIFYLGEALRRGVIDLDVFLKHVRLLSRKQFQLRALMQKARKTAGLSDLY
# Test: qHTS Validation Assay for Iinhibitors of HIV-1 Budding by Blocking the Interaction of PTAP/TSG101 (AID 485342); further: 0% is about no effect
# Conditions: TSG101-PTAP binding, fluorescence polarization, 4-point titration; series mostly up to 115 µM; fluorescence change: at the top concentration
# In short: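 FP read-out: FITC-PTAP peptide, 50 nM final, binding Tsg101 binding domain, 10 uM final; 20 min r.t.; 10 mM HEPES pH 7.5, 0.15 M NaCl, 0.01% Tween 20, 3 mM EDTA, 0.1 mM TCEP.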
row,SMILES,fluorescence change
1,O=C(O)C1CN(CCCP(=O)(O)O)CCN1 (centres undefined),5.07% (inactive)
2,CCCC(=O)NCCc1c2n(c3ccc(OC)cc13)CCCc1ccccc1-2,-10.5% (inactive)
3,CN(C)C(=O)/N=N/C(=O)N(C)C,0.414% (inactive)
4,Cc1cccc(C)c1OCC(N)C(C)C (centres undefined),-0.959% (inactive)
5,N[C@H](C(=O)O)[C@H](Cc1ccccc1)C(=O)O,1.1% (inactive)
6,O=c1onc2cnc3ccccc3n12,-0.783% (inactive)
7,C=CCn1c(=O)c2c(nc(-c3ccc(S(=O)(=O)O)cc3)n2C)n(C)c1=O,0.0071% (inactive)
8,Cn1c(=O)c2[nH]c(C3CCCC3)nc2n(C)c1=O,3.02% (inactive)
9,C[C@@]1(C2CCCC2)Cc2cc(OCC(=O)O)c(Cl)c(Cl)c2C1=O,-4.31% (inactive)
10,N=C(N)SCCN,0.113% (inactive)
11,COc1ccc(-c2ccc(N)[n+](CCCC(=O)O)n2)cc1,-1.34% (inactive)
12,C=C1C[C@@]23CC[C@H]4[C@@](C)(CCC[C@@]4(C)C(=O)OC4OC(CO)C(O)C(O)C4O)[C@@H]2CC[C@]1(OC1OC(CO)C(O)C(O)C1OC1OC(CO)C(O)C(O)C1O)C3 (some centres undefined),0.732% (inactive)
13,C[C@]12C=CC(=O)C=C1CC[C@@H]1C2=CC[C@]2(C)[C@@H](C(=O)CN3CCN(c4cc(N5CCCC5)nc(N5CCCC5)n4)CC3)CC[C@@H]12,11.7% (inactive)
14,CCCn1c(=O)c2c(ncn2C)n(CCC)c1=O,3.56% (inactive)
15,CC(=O)NNC(=O)N1Cc2ccccc2Oc2ccc(Cl)cc21,2.4% (inactive)
16,CCSC(=N)N,-0.845% (inactive)
17,CCc1ccc2c(-c3cccc(Cl)c3)nc(=O)n(CC)c2n1,2.68% (inactive)
18,O=C(O)C1=CC(=C(c2ccc(O)c(C(=O)O)c2)c2ccc(O)c(C(=O)O)c2)C=CC1=O,-12.3% (inactive)
19,Brc1c(Br)c(Br)c2[nH]cnc2c1Br,0.0206% (inactive)
20,NC(Cc1cccc(-c2ccccc2CP(=O)(O)O)c1)C(=O)O (centres undefined),-0.779% (inactive)
21,COC(=O)C(C)(N)Cc1ccc(O)cc1 (centres undefined),-0.254% (inactive)
22,C[C@@H](NCCc1ccc(O)cc1)[C@@H](O)c1ccc(O)cc1,1.5% (inactive)
23,NC1C=CC=C(C(=O)O)C1 (centres undefined),2.8% (inactive)
24,CCCN(CCc1ccccc1)C1CCc2c(O)cccc2C1 (centres undefined),1.39% (inactive)
25,CC1C(=O)N(C)C(=O)c2nc[nH]c21 (centres undefined),5.33% (inactive)
26,c1ccc(C(NCc2cccnc2)(c2ccccc2)c2ccccc2)cc1,-3.66% (inactive)
27,CN(C)CCCc1cc(C(=O)Nc2ccc(-c3ccncc3)cc2)ccc1O,-0.975% (inactive)
28,O=C(O)Cc1ccc(O)c(O)c1,5.42% (inactive)
29,CC1CCN=C(N)S1 (centres undefined),-5.72% (inactive)
